Source: PubChem BioAssay
D1 antagonist = human D1 dopamine receptor antagonism; P21728; HEK293 TREx D1 cells, calcium flux, dopamine EC80; hits give low values; activity change, negative = inhibition, % at 10 µM; 360,000 tested, 3.2% active; AID 504652; in the data active = activity change below about -30%; also: % is scaled to controls: 0 for no effect and ±100 for the full control effect
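Inducible Hek293 Trex D1 cells (tetracycline, overnight, 30 C). Calcium dye 30–90 min RT. Antagonist mode: EC80 dopamine added after 180 s compound read.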
D1 PAM = potentiators of human D1 dopamine receptor | P21728 | HEK293 TREx D1 cells, calcium flux, dopamine EC20 potentiation | potentiation, % at 10 µM | 360,000 tested, 0.036% active; in the data active = potentiation above about 30%; also: 0% is about no effect
DRD3 agonist = activates the human D3 dopamine receptor. P35462. D3R DiscoveRx beta-arrestin cells, luminescence, 90 min. max activation, %. 410,000 tested, 0.58% active; in the data active = max activation above about 30%; also: 0% is about no effect
Target sequence (P35462 whole entry, looked up): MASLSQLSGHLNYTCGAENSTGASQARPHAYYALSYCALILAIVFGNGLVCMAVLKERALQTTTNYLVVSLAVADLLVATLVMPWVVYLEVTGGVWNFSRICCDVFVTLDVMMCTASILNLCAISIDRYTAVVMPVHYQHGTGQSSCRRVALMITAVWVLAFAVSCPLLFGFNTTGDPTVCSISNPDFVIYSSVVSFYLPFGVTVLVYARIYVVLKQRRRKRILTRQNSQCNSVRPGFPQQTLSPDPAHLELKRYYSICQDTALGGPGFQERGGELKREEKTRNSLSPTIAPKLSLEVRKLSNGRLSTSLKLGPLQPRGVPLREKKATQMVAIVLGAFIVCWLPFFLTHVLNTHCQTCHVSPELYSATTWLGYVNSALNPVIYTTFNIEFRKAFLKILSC
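Agonist-mode cell screen: cells plated at 1500/well and incubated overnight at 37 °C, then exposed to library compounds for 90 min at 37 °C. Detection reagent was added for 30–60 min at room temperature, and luminescence was read.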
D1 agonist = human D1 receptor agonism. activation, % at 2 µM. 360,000 tested, 1% active. AID 504660. HEK293 T-REx D1 cells, calcium flux, agonist mode; in the data active = activation above about 30%; also: 0% is about no effect
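Agonism was scored from calcium flux recorded over 180 s (1 read/s) after pintool compound addition, following a 10-cycle baseline. Cells were inducible force-coupled HEK293 TREx D1, plated overnight at 30 C and loaded with no-wash calcium dye.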
D3 antag = blocks the human D3 dopamine receptor; 360,000 tested, 2.5% active; max response, negative = inhibition, %; D3R cells, DiscoveRx beta-arrestin luminescence, antagonist mode; hits give low values; P35462; in the data active = max response below about -50%; inconclusive = no clear call, values can overlap the other calls; also: % is scaled to controls: 0 for no effect and ±100 for the full control effect
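Cells expressing the human receptor were seeded at 1500 cells/well, incubated overnight at 37 degrees C in 5% CO2, then exposed to library compounds with dopamine controls for 90 minutes at 37 degrees C before luminescent detection.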
Starred values were filed as active, the others as inactive; ? = inconclusive; nt = no result given; ! = not active in a repeat. An excerpt weighted towards active compounds, which were near 6% of everything screened.

SMILES	D1 antagonist	D1 PAM	DRD3 agonist	D1 agonist	D3 antag
Cc1ncc(CN2CCN(Cc3ccccc3)C(CCO)C2)s1 (configuration not stated)	-6	5	-17	0	-20
CC1CCN(CCCNC(=O)c2ccc(CSCc3cccc(Cl)c3)o2)CC1	-5	-1	-60	20	-62*
Cc1ccc(NC(=O)C(C)N2CCc3ccccc3C2)cc1 (configuration not stated)	3	4	-23	2	-76*
O=C(Nc1c(C(=O)N2CCC(N3CCCCC3)CC2)oc2ccccc12)c1c(F)cccc1F	22	-2	51*!	-1	-8
COc1ccc([C@H](NC(=O)OC(C)(C)C)C(=O)OC(C)(C)C)cc1	-47*	-8	10	0	-11
O=C(NCCc1ccccc1)c1[nH]c(C(F)(F)F)nc1-c1ccccc1	nt	nt	8	nt	10
N#Cc1ccccc1NC(=O)CSc1nc(-c2ccccc2)cc(C(F)(F)F)c1C#N	15	-1	4	133*	nt
O=C(O)c1ccccc1NC(c1ccccc1)c1ccc2cccnc2c1O (configuration not stated)	nt	nt	-2	nt	-95*
COc1ccc(C)cc1NC(=O)c1c2c(nc3ccccc13)C(=O)N(C1CCCCC1)C2	8	-2	-3	-1	nt
COc1ccc(OC)c(NC(=O)COc2coc(CN3CCc4ccccc43)cc2=O)c1	-36*	-10	2	7	9
CC(=O)c1c(C)oc2c1cc(NS(=O)(=O)c1ccc(Br)cc1)c1ccccc12	-32*	2	-10	5	nt
COc1ccccc1/C=C/C=N/n1c(-c2ccc(F)cc2)n[nH]c1=S	2	-7	-15	1	-12
Cc1nc2nc(SCC(=O)N(C)Cc3ccccc3)nn2c(C)c1Cc1ccccc1Cl	-13	-1	7	-2	nt
CCC(C)NCCOCCOc1cc(C)c(Cl)c(C)c1 (configuration not stated)	11	-4	-10	8	?
CCN(CC)C(=O)c1sc2nc(-c3cccs3)cc(-c3ccc(Cl)cc3)c2c1N	-21	12	-2	55*	-14
N/C(=N\OC(=O)COc1ccc2ccccc2c1)c1ccccn1	-53*	-5	1	7	9
COc1ccccc1N1CCN(CCN2C(=O)C3CCCN3C2=O)CC1 (configuration not stated)	6	-11	-34	2	-59*
OCC(O)C1OC(c2ccccc2)OC(CO)C1O (configuration not stated)	nt	nt	31*	nt	15
COc1cccc(OCCn2cc(C(=O)c3ccco3)c3ccccc32)c1	-1	-7	23	50*	40
C/C(=N\NC(=O)Cc1cccn1C)c1ccc2ccccc2c1	-36*	-8	5	2	7
CSc1ccc(CNC(=O)c2cc3c(=O)n(Cc4ccco4)ccc3nc2C)cc1	6	-6	7	13	nt
CN1CCC(=C2c3ccccc3CCc3sccc32)CC1	-82*	-3	-80	52*	-91*
Cc1ccc(N(CC(O)CN2CCCCC2)S(=O)(=O)c2ccc(C)cc2)cc1 (configuration not stated)	8	5	-18	0	-52*
CCCCCCSc1cc(-c2nc3cnccn3c2NCCCC)ccc1OC	nt	nt	104*	nt	185
CCOc1ccccc1NC(=O)CSc1nc2c([nH]c3ccccc32)c(=O)n1-c1ccccc1	1	-2	-11	1	nt
SMILES	D1 antagonist	D1 PAM	DRD3 agonist	D1 agonist	D3 antag
CO/N=C(\C(=O)N[C@@H]1C(=O)N2C(C(=O)[O-])=C(C[n+]3cccc4c3CCC4)CS[C@H]12)c1csc(N)n1	nt	nt	-14	nt	nt
CCOC(=O)c1cc(S(=O)(=O)Nc2c(C)cc(C)cc2C)[nH]n1	-3	4	-7	2	nt
COc1ccc(S(=O)(=O)N2CCCOC2CNC(=O)C(=O)NCc2ccccc2F)cc1C (configuration not stated)	-32*	-5	4	6	5
CCN(CC)S(=O)(=O)c1cccc(-c2nnc(SCCCC(=O)c3ccc(F)cc3)o2)c1	0	-3	4	34*	36
Cc1ccc(C)c(-n2sc3ccc(F)cc3c2=O)c1	-8	-2	-1	11	-81*
O=C(Cn1c(=O)oc2ccccc21)NCc1ccccc1Cl	6	2	1	2	nt
COc1ccc2c(Sc3ccccc3)c(C(=O)N3CCC(C)CC3)[nH]c2c1	6	3	-11	1	nt
Cn1cc(CN2CCN(c3ccc(Cl)cn3)CC2)c(-c2ccccc2F)n1	1	1	-10	0	-10
Cc1c(Cl)cccc1Nc1nc(N)nc(CSc2nc3ccccc3s2)n1	-44*!	-2	5	4	31
CCC(C)NC(=O)c1ccc(CN2CCc3ccccc3C2)cc1 (configuration not stated)	-16	-1	-18	4	-66*
COC(=O)C1=NN(C(=O)c2ccccc2)C(O)(c2ccc([N+](=O)[O-])cc2)C1 (configuration not stated)	-2	-7	-7	86*	-15
Cc1ccc(C2C=C(c3ccc(F)cc3)Nc3nc(CCCO)nn32)cc1 (configuration not stated)	2	-2	0	3	nt
CC1CCN(CC2CCN(C(=O)Nc3ccc(Br)cc3F)CC2)CC1	12	-1	-19	1	nt
O=C(NCc1ccccc1Br)c1cccc2c1C(=O)c1ccc(N3CCOCC3)cc1S2(=O)=O	-18	2	nt	37*	nt
CCOc1ccc(S(=O)(=O)N2CCOCC2)cc1NC(=O)c1ccccc1F	6	-4	79*	3	-9
CCOC(=O)CC1C(=O)NCCN1C(=O)c1ccc(C)cc1 (configuration not stated)	-1	-6	1	3	34
Cc1nnc(Sc2cc(NCCCO)c([N+](=O)[O-])c3nonc23)s1	-11	3	-25	4	-97*
CCCNC(=S)NC1CC2CCCC(C1)N2Cc1ccccc1OC (configuration not stated)	nt	nt	-3	nt	-11
COc1ccc(NC(=O)c2cc(C3CC3)nc3c2c(C)nn3-c2ccccc2)c(OC)c1	-17	0	11	2	nt
O=C(Nc1ccc(S(=O)(=O)N2CCCC2)cc1)C1CCCCC1	15	-2	2	-2	4
CC(=O)NC12CC3CC(C1)CC(C(=O)N1CCN(S(=O)(=O)c4cccc(C(F)(F)F)c4)CC1)(C3)C2	-28	-10	-3	38*	-8
Cc1cccc(C(c2sc3nc(-c4ccco4)nn3c2O)N2CCN(c3ccccc3)CC2)c1 (configuration not stated)	nt	3	-13	1	nt
Fc1ccccc1C1c2cccn2CCN1C(=S)Nc1cccc(Br)c1 (configuration not stated)	0	-3	-2	15	-4
Cc1ccc2onc(CNC(=O)N3CCN(c4cccc(C)c4C)CC3)c2c1	1	0	6	0	nt
Cc1ccc(S(=O)(=O)N(CC(=O)Nc2c(C)cccc2C)c2cccc(Cl)c2)cc1	-85*	1	-5	1	nt
CN(CC1(C)CCCO1)S(=O)(=O)c1ccc(Cl)c(S(N)(=O)=O)c1 (configuration not stated)	nt	nt	-6	nt	nt
Cc1ccccc1CN1CCN(CC(=O)NCCCN2CCN(c3ccc(F)cc3)CC2)C1=O	-65*	-12	-17	24	?
